Measured values reported in ChEMBL document CHEMBL3988442, “University of Dundee, Small-Polar-MMV Screening Library” (2021).
Screen size: about 48,000 compounds; about 13,000 (27%) showed an effect of 50% or more. The list shows a part of the results.

Test system: Wolbachia pipientis
Assay: Anti-Wolbachia Cell-Based Screen
Assay type: functional
Design: scale not given: in the data most compounds retested in dose-response had high values
Conditions: 5 µM

Compound	Percent Effect [%]
O=S(=O)(Cc1cccc(F)c1)NCC(O)Cc1ccccc1 (centres undefined)	13.38
Cc1c(C(C)NC2CCCC2)cnn1-c1ccc(F)cc1F (centres undefined)	1.139
CC(C)Oc1ccccc1CNC(=O)N1CCC(n2cncn2)CC1	15.2
CN(C)CCCNC(=O)CNC(=O)N1CCc2c([nH]c3ccccc23)C1	22.94
CCn1c(N)nc2cc(C(=O)N3CC(c4ccccn4)C3)cnc21	10.45
COc1ccc(CCCC(=O)N2CCCC(n3cccn3)C2)cc1 (centres undefined)	8.149
CC(=O)N(Cc1noc(C)n1)C1CCN(Cc2c(C)noc2C)C1 (centres undefined)	106.6
O=C1NC2(CCN(C(=O)c3ccc(Cl)cc3)CC2)CC1c1ccccc1 (centres undefined)	7.391
COc1cccc(CN(C)Cc2cc(C#N)ccc2F)c1OC	-16.49
Cc1ccc(CNc2ccccc2-n2ccc(C)n2)nc1	-1.934
CC(NC(=O)CCNC(=O)c1ccoc1)c1ccccc1 (centres undefined)	-1.423
CC(=O)NCCC1CCCCN1C(=O)c1cccc(CCC(C)(C)O)c1 (centres undefined)	90.48
CC1CN(C(=O)CN(Cc2ccccc2Br)C2CC2)CCO1 (centres undefined)	15.13
CCS(=O)(=O)N1CCC(c2nnc(CN3CCCCC3)n2C)CC1	-11.51
Cc1cnn(CCNCc2cc(=O)n3cc(Cl)ccc3n2)c1	-2.605
O=C1CCc2cc(NC(=O)N3CCCN(Cc4cccs4)CC3)ccc21	4.237
CSc1nccc(-c2cccc(-c3ccn(CC4COCCO4)n3)c2)n1 (centres undefined)	-11.46
CC(C)n1cc(CN2CCCN(C(=O)CN3CCCC3=O)CC2)cn1	122.9
CC(=O)NCCc1ccc(S(=O)(=O)N(C)C(C)C(C)(C)C)s1 (centres undefined)	-15.89
Cc1nc(O)cc([C@@H]2CN(S(=O)(=O)N(C)C)C[C@H]2c2ccccc2F)n1	136.9
O=C(O)c1ccnc(-c2ccnc(COc3ccccc3Cl)n2)c1	-33.61
O=C1CCC(=O)N1CCN1CCN(c2cc(F)ccc2F)CC1	-16.23
O=C(NCCCN1CCOCC1)c1cc(-c2ccc3c(c2)CCO3)n[nH]1	-1.634
Cc1nc(NC(=O)CCOCC(F)(F)F)ccc1Br	7.301
Cc1cnn(Cc2cc(F)ccc2F)c1NC(=O)C1COCCO1 (centres undefined)	-3.747
Cn1ccnc1CN1CCC(F)(F)C2(CCN(c3cnccn3)C2)C1.O=C(O)C(F)(F)F (centres undefined)	108.4
COc1cc(-c2cc(C3CCOC3)c(C#N)c(N)n2)ccc1O (centres undefined)	-3.198

Compound	Percent Effect [%]
C[C@@H]1CN(CCOc2ccc(F)cc2)CC[C@@]1(O)C1CCOCC1	93.05
O=C(Nc1cnc(C2CC2)nc1)N1CCCC1	-9.25
Cc1ccc(CNC2CCCc3c2cnn3Cc2ccccc2)s1.Cl (centres undefined)	8.556
Cc1ncsc1CN1CC[C@H](O)[C@@H](n2cnc3c(N)ncnc32)CC1	93.47
CCc1cc(NC2CCS(=O)(=O)CC2)nc(N2CCCCC2)n1	-3.09
CC(=O)N1CCCC(C(=O)N2CCN(Cc3cc(C)on3)CC2)C1 (centres undefined)	8.609
CCc1noc(C2CCCCN2C(=O)c2nnc3ccccc3n2)n1 (centres undefined)	13
Cc1cc(NC(=O)NCc2ccc(S(=O)(=O)N3CCCC3)s2)no1	-7.015
c1cncc(CN2CCCCC2c2ccc(Nc3cnccn3)nc2)c1 (centres undefined)	73.84
CS(=O)(=O)c1nnc(NC(=O)CCc2ccc(Cl)s2)[nH]1	-11.44
Cc1ccc(S(=O)(=O)NC(=O)c2cc(S(C)(=O)=O)ccc2C)s1	12.42
COc1cccc2c1OCC(CNC(=O)CCn1cnnn1)C2 (centres undefined)	-3.423
CC[C@@]1(O)CCN(c2ncc(Cl)cc2F)C[C@H]1O	-11.81
CCCC(C)(C)NC(=O)c1ccc(CC2CC(=O)NC2=O)cc1 (centres undefined)	-6.168
CC(=O)N1CCN(Cc2ccc(C(F)(F)F)c(F)c2)CC(O)C1 (centres undefined)	-15.55
Cn1cccc1C(=O)NCc1cnc2n1CCN(C(=O)N1CCCC1)C2	10.49
Nc1nc2c(c(N3CCCC(OCc4ccccn4)C3)n1)CCNCC2 (centres undefined)	94.61
COCc1ccccc1NC(=O)[C@@H]1CCCN1C(=O)c1ccco1	6.983
COc1ccccc1OCCCN1C(=O)CCNC1=O	100.1999
CCc1noc(CNc2cc(F)ccc2OCC2CCCO2)n1 (centres undefined)	-4.375
Cc1cc(C)c2c(N3CCC(C(=O)N4CCOCC4)CC3)ncnc2n1	125.4
O=C(CCNCc1cc(O)c2cc(F)ccc2n1)N1CCCC1	24.8
O=C(NC1CCC1)[C@@H]1CCO[C@@H]2CCN(CCc3ccccc3)C[C@H]21.O=C(O)C(F)(F)F	10.39
Cc1cc(C)nc(N2CCCC(c3cccc(-n4ccnc4)n3)C2)n1 (centres undefined)	122.3
CC(=O)NCCNC(=O)NCC1Cc2ccccc2O1 (centres undefined)	101.6
CCOC1CCCN(C(=O)c2sccc2-n2cnnn2)C1 (centres undefined)	-3.669
Cc1ccoc1CNCc1nnc2n1CCCC2C(F)(F)F (centres undefined)	-14.27
